In PubChem BioAssay (EPA / NIEHS):
Where a structure was tested more than once in an assay, its records may differ in their call. Activity calls are given as the source filed them. The calls were made as follows: active = hit-call score of the fitted dose curve at least 0.9, where 1 is the maximum; inactive = score below 0.9.

Assay: ATG_Ets_CIS: Attagene CIS-FACTORIAL HepG2 Assay for human Erythroblast Transformation Specific (ETS) (AID 2282941)
Conditions: HepG2 ETS cis-reporter transcription, actives raise or lower the signal
Protocol: ATG_CIS is a cell-based, multiplexed-readout assay that uses HepG2, a human liver cell line, with measurements taken at 24 hours after chemical dosing in a 24-well plate.ATG_Ets_CIS is one of 52 assay component(s) measured or calculated from the ATG_CIS assay. It is designed to make measurements of mRNA induction, a form of inducible reporter, as detected with fluorescence intensity signals by Reverse transcription polymerase chain reaction (RT-PCR) and Capillary electrophoresis technology.Data from the assay component ATG_Ets_CIS was analyzed into 1 assay endpoint. This assay endpoint, ATG_Ets_CIS, was analyzed with bidirectional fitting relative to DMSO as the negative control and baseline of activity. Using a type of inducible reporter, measures of mRNA for gain or loss-of-signal activity can be used to understand the reporter gene at the transcription factor-level as they relate to the gene ETS1. Furthermore, this assay endpoint can be referred to as a primary readout, because this assay has produced multiple assay endpoints where this one serves a reporter gene function. To generalize the intended target to other relatable targets, this assay endpoint is annotated to the dna binding intended target family, where the subfamily is winged helix-turn-helix.
Human liver HepG2 cells are transiently transfected with multiple reporter transcription units (MRTUs) in 6-well plates using FuGene 6 reagent (Roche; 3 ml FuGene/1 mg DNA). The MRTU constructs are regulated by a cis-regulating element (promoter). […] A major difference between the CIS and TRANS system is that in CIS activities of endogenous TFs are measured, whereas the TRANS assay evaluates changes in activities of exogenous, chimeric NR-Gal4 proteins. […] At the end of 24 hour incubation, total RNA was isolated using TriZol reagent (Invitrogen). The isolated RNA is then reverse-transcribed using oligo(dT) primer and Mo-MLV reverse transcriptase (Invitrogen) with DNAse I (Ambion) treatment for 30 min. The one-tenth of the produced cDNA was amplified by PCR using Taq DNA polymerase (Invitrogen) and two reporter sequence-specific primers. The PCR products were fluorescently labeled by primer extension with 6-arboxyfluorescein (6-FAM) 5'-labeled reporter sequence-specific primer (2 min at 95 C, 20 s at 68 C and 10 min at 72 C) and these products were digested with 5U of HpaI (New England Biolabs) for 2h at 37 C. The fragments were purified using Qiaquick PCR columns (Qiagen), analyzed on an ABI 3130xL genetic analyzer (Applied Biosystems) with peak positions identified by using a set of X-rhodamine (ROX)-labeled MapMarker1000 molecular weight standards (BioVentures). The raw capillary electrophoresis data was processed using Attagraph software (Attagene).

Compound	outcome	AC50
C[C@]12CC[C@@H]3c4ccc(O)cc4CC[C@H]3[C@@H]1CC[C@@H]2O	inactive	
CC(O)CN (stereo not given)	inactive	
O=S1(=O)CC(Cl)(Cl)C(Cl)(Cl)C1	inactive	
c1ccc2scnc2c1	inactive	
C=C(C)CCCC(C)CCO (stereo not given)	inactive	
NC(N)=NC(N)=NCCc1ccccc1	inactive	
CC=CC(=O)C1=C(C)C=CCC1(C)C	inactive	
COc1ccc2[nH]cc(CCNC(C)=O)c2c1	inactive	
CC1=CCC(C(C)C)=CC1	inactive	
O=S1(=O)CC=CC1	inactive	
CCOC(=O)CC(C)C	inactive	
CCOC(=O)C(=O)OCC	inactive	
CCCCCCCCCCCCCC(=O)OCC	inactive	
CCOC(=O)CCCCCCCCC(=O)OCC	inactive	
CC1=C(C=O)C(C)(C)CCC1	inactive	
CC1=CC[C@@H](C(C)(C)O)CC1	inactive	
CC(C)COC(=O)c1ccccc1	inactive	
CCCCOCCOCCO	inactive	
CC(=O)CC(=O)N(C)C	inactive	
C=COCC1CCC(COC=C)CC1 (stereo not given)	inactive	

Compound	outcome	AC50
N=C1N=C(N)c2ccccc21	inactive	
CC(=N[Si](C)(C)C)O[Si](C)(C)C	inactive	
c1coc(CNc2ncnc3nc[nH]c23)c1	inactive	
C=C(C)C(N)=O	inactive	
C=CC(C)(CCC=C(C)C)OC(=O)CC (stereo not given)	inactive	
C1=COCCC1	inactive	
CC(O)CNCC(C)O (stereo not given)	inactive	
CC1=CCC(C(C)(C)O)CC1 (stereo not given)	inactive	
NNC(=O)OCc1ccccc1	inactive	
C#C[C@]1(O)CC[C@H]2[C@@H]3CCc4cc(O)ccc4[C@H]3CC[C@@]21C	inactive	100 µM (active)
CC(C)CCOC(=O)CC(C)C	inactive	
C=CCCCCCCCCC(=O)OCC	inactive	
COC(=O)c1cccc(C(=O)OC)c1	inactive	
CCCCCCCC1CCCC1=O (stereo not given)	inactive	
CCOC(=O)C=Cc1ccccc1	inactive	
CC/C=C\CCCCO	inactive	
O=[N+]([O-])c1cc(N(CCO)CCO)ccc1NCCO	inactive	
CC(=O)c1ccc(C)cc1	inactive	
C=C(C)C(=O)OCCC[Si](OC)(OC)OC	inactive	
